Compound activity as filed in PubChem BioAssay.
Sampled rows, rich in hits. Any-hit rate of the full collection: about 1.5%.
eIF4E 4G PPI = eIF4E–eIF4G protein interaction inhibitors, primary screen, biochemical, uHTS, TR-FRET, eIF4GI fragment; AID 782, 2007; inhibition, % at 21.7 µM; actives 0.37% (n = 220,000); TR-FRET eIF4E-eIF4GI(517-606) binding, 2 h; Eukaryotic translation initiation factor 4E (Mus musculus) + Eukaryotic translation …;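 active means inhibition above about 30%, limit read from the data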
eIF4H FP inh = human eIF4H binding inhibitors, primary screen, translation initiation inhibitor project, biochemical, uHTS, fluorescence polarization; eIF4H fluorescence polarization binding assay; inhibition, % at 35 µM; actives 0.94% (n = 290,000);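 further: calls also rest on retests at 20 µM and on dose response follow-up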
PABP polyA inh = PABP poly(A) RNA binding inhibitors, primary screen, biochemical, fluorescence polarization, uHTS | AID 2014, 2009 | Polyadenylate-binding protein 1 (Homo sapiens), P11940 | actives 1% (n = 290,000) | calls only at 35 µM;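 further: calls also rest on retests at 20 µM and on dose response follow-up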
MLLE-PAM2 inh = inhibitors of PABP1 MLLE–PAM2 peptide binding, primary screen, biochemical, fluorescence polarization, FITC-PAM2, GST-MLLE; actives 0.36% (n = 360,000); inhibition, % at 20 µM; Polyadenylate-binding protein 1 (Homo sapiens), P11940; in the data active means inhibition above about 35%, passing the limit was not always enough
Large screens that a line does not name were inactive; ! = a repeat was not active. Unless noted, how the calls were made is not given here.

Cn1ccnc1P(=S)(c1nccn1C)c1nccn1C	none
NCCc1ccccc1	none (no result: eIF4E 4G PPI, eIF4H FP inh, PABP polyA inh)
O=c1[nH]c(=O)n(Cc2ccccc2)c(O)c1C=NCCCO	eIF4H FP inh 54, PABP polyA inh active
COc1cc2c(c(OC)c1OC)-c1ccc(SC)c(=O)cc1C(NC(C)=O)CC2 (stereo unspecified)	none (no result: eIF4E 4G PPI, eIF4H FP inh, PABP polyA inh)
NCCc1cc(O)c(O)cc1O	MLLE-PAM2 inh 47! (no result: eIF4E 4G PPI, eIF4H FP inh, PABP polyA inh)
O=C1NC(=S)N(Cc2ccco2)C(=O)/C1=C\c1cccs1	eIF4E 4G PPI 70 (no result: MLLE-PAM2 inh)
Cn1c(O)c(C=NC2CCN(Cc3ccccc3)CC2)c(=O)[nH]c1=O	eIF4E 4G PPI 80
C=CCN1C(=O)/C(=C/c2cccs2)C(=O)NC1=S	PABP polyA inh active
CC(=O)c1c(O)n(-c2cccc(Cl)c2)c(=O)[nH]c1=O (tested in a mixture with another compound)	eIF4H FP inh 112, PABP polyA inh active
CN1CCC2(CC1)C(C#N)=C(N)NC(S)=C2C#N	eIF4H FP inh 55!, PABP polyA inh active
COc1ccc(-n2nnnc2C(CCSC)N2CCC(n3c(=O)[nH]c4ccccc43)CC2)cc1 (stereo unspecified)	none (no result: eIF4E 4G PPI, eIF4H FP inh, PABP polyA inh)
CN[C@@H]1C[C@@H](c2ccc(Cl)c(Cl)c2)c2ccccc21	eIF4E 4G PPI 99 (no result: MLLE-PAM2 inh)
Cc1cc(/C=C2\C(=O)NC(=O)N(c3ccc(Cl)cc3)C2=O)c(C)n1-c1cccc(C(=O)O)c1	eIF4H FP inh inconclusive, PABP polyA inh active (no result: eIF4E 4G PPI)
C[C@@H]1CN([C@H](C)CO)C(=O)CCCn2nncc2CO[C@@H]1CN(C)C(=O)Oc1ccc2ccccc2c1	none (no result: eIF4E 4G PPI, eIF4H FP inh, PABP polyA inh)
COc1ccc(N2C(=O)/C(=C/c3cccs3)C(=O)NC2=S)cc1	none
Cn1c(O)c(C(c2ccccn2)c2c(O)n(C)c(=S)n(C)c2=O)c(=O)n(C)c1=S	eIF4H FP inh 57
CC12CC(=O)C3C(CCC4CC(=O)C=CC43C)C1CCC2=O (stereo unspecified)	none (no result: eIF4E 4G PPI, eIF4H FP inh, PABP polyA inh)
O=c1[nH]c(=O)n(-c2ccc(Br)cc2)c(O)c1C=NCCN1CCCCC1	eIF4E 4G PPI 93
CN(C)[C@@H]1C(=O)C(C(N)=O)=C(O)[C@@]2(O)C(=O)C3=C(O)c4c(O)cccc4[C@@](C)(O)C3C[C@@H]12 (stereo partly specified)	none (no result: eIF4E 4G PPI, eIF4H FP inh, PABP polyA inh)
CCOC(=O)/C(CCCN(CC)CC)=N\O	PABP polyA inh active
CCOC(=O)c1c(NC(=O)c2c(N)n(CCCOC)c3nc4ccccc4nc23)sc2c1CCCC2	eIF4H FP inh inconclusive, PABP polyA inh active
O=C1/C(=C/c2ccc3c(c2)OCO3)N2CCC1CC2	none
COCCN1C(=O)NC(=O)/C(=C\c2ccc(F)cc2)C1=O	none
COc1ccc(N2C(=O)/C(=C/C=C/c3ccccc3[N+](=O)[O-])C(=O)NC2=S)cc1	eIF4E 4G PPI 36 (no result: MLLE-PAM2 inh)
O=C1NCN(c2ccccc2)C12CCN(C(c1ccccc1OC(F)(F)F)c1nnnn1-c1ccc3c(c1)OCCO3)CC2 (stereo unspecified)	none (no result: eIF4E 4G PPI, eIF4H FP inh, PABP polyA inh)
N#CCCn1cc(C(=O)NCc2ccccc2)c(-c2ccc3c(c2)OCCO3)n1	none
CCN(CC)P(=O)(NC(=O)c1cccn1C)N(CC)CC	eIF4H FP inh 4.4, PABP polyA inh inconclusive
O=c1[nH]c2ccccc2n1C1CCN(C(CCc2ccccc2)c2nnnn2-c2ccc3c(c2)OCCO3)CC1 (stereo unspecified)	none (no result: eIF4E 4G PPI, eIF4H FP inh, PABP polyA inh)
COc1cc2[nH]c(=O)n(-c3cccc(Cl)c3)c(=O)c2cc1OC	none
c1cc2c(cc1-c1ccc3c(c1)OCO3)CNCc1cnnn1-2	none (no result: eIF4E 4G PPI, eIF4H FP inh, PABP polyA inh)
CN(C)c1ccc(/C=C2/C(=O)NC(=O)N(Cc3ccco3)C2=O)cc1	eIF4H FP inh inconclusive
CCOCCCn1c(N)c(C(=O)Nc2sc3c(c2C(=O)OC)CCCC3)c2nc3ccccc3nc21	eIF4H FP inh inconclusive
CC[n+]1c(-c2ccccc2)c2cc(N)ccc2c2ccc(N)cc21	MLLE-PAM2 inh 79 (no result: eIF4E 4G PPI, eIF4H FP inh, PABP polyA inh)
Cc1ccc(/C=C2/C(=O)NC(=O)N(CCc3ccc(F)cc3)C2=O)o1	eIF4H FP inh inconclusive, PABP polyA inh active
CN(C)c1ccc(/C=C2\C(=O)NC(=O)N(CCc3ccc(F)cc3)C2=O)cc1	eIF4H FP inh 111, PABP polyA inh active
O=Cc1cn(CCCOc2ccccc2)c2ccccc12	eIF4H FP inh inconclusive, PABP polyA inh active
O=C(NCC1=C(c2cccc3ccccc23)C[C@@H]2CC[C@H]1N2Cc1ccco1)c1cccs1	none (no result: eIF4E 4G PPI, eIF4H FP inh, PABP polyA inh)
COc1ccccc1OCCCn1cc(C=O)c2ccccc21	none
Cc1cc(C)c(S(=O)(=O)N2Cc3ccccc3-n3nncc3C2)c(C)c1	none (no result: eIF4E 4G PPI, eIF4H FP inh, PABP polyA inh)
CN(C)[C@@H]1C(=O)C(C(N)=O)=C(O)[C@@]2(O)C(=O)C3=C(O)c4c(O)cccc4[C@@](C)(O)[C@H]3[C@H](O)[C@@H]12	eIF4E 4G PPI 47, eIF4H FP inh 87, PABP polyA inh active
Cn1ccnc1P(=S)(c1nccn1C)N1CCOCC1	MLLE-PAM2 inh 37
O=C1NC(=O)N(c2ccccc2)C(=O)/C1=C\c1ccc2c3c(cccc13)CC2	none (no result: MLLE-PAM2 inh)
NCCc1ccc(S(N)(=O)=O)cc1	eIF4H FP inh active, PABP polyA inh active
CCCCn1c(O)c(C(C)=NC(C)c2ccccc2)c(=O)[nH]c1=O (stereo unspecified)	eIF4H FP inh active, PABP polyA inh active
CCOCCCN=Cc1c(O)n(Cc2ccccc2)c(=O)[nH]c1=O	none
Nc1ccc2c3c(cccc13)CC2	eIF4H FP inh 70, PABP polyA inh active (no result: eIF4E 4G PPI)
N#CCCn1cc(C(=O)Nc2ccccc2Br)c(-c2ccc3c(c2)OCCO3)n1	eIF4H FP inh active
CCOc1ccc(-n2c(O)c(C=NCCN3CCNCC3)c(=O)[nH]c2=O)cc1	eIF4H FP inh active, PABP polyA inh active
CC(NCc1ccc(Cl)c(Cl)c1)C(O)c1ccccc1 (stereo unspecified)	none
Cc1cc(/C=C2\C(=O)NC(=O)N(c3ccc(Br)cc3)C2=O)c(C)n1-c1cc(C(=O)O)cc(C(=O)O)c1	none (no result: eIF4E 4G PPI)
O=C1/C(=C\c2cc3c(cc2Br)OCO3)N2CCC1CC2	eIF4H FP inh 70, PABP polyA inh active
